Source: PubChem BioAssay (Tox21)
Results filed as inconclusive are left out. Where a call stands in place of a potency, no number is given. More than one record can exist for a structure, and the calls need not agree. Active and inactive are the calls of the source. Unless noted, calls follow the shape of the dose curve; as a rule, active = well fitted cell-killing curve with a large enough effect in the repeat runs (not every such curve was filed as active); inconclusive = weak or mixed curves, or effect the other way; inactive = no such curve, though single readings can be large or run the other way.

target: Nuclear receptor subfamily 1 group I member 3 (Homo sapiens) (UniProt Q14994); experiment: qHTS assay to identify small molecule agonists of the constitutive androstane receptor (CAR) signaling pathway (AID 1224839; active = well fitted activation curve with a large enough effect in the repeat runs; also: nearly all actives have a fitted effect of over 15% in size); conditions: HepG2 hCAR CYP2B6-luciferase, agonist mode, 24 h; series mostly up to 92.4 µM
In short: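 A 15-concentration quantitative screen uses HepG2 cells co-transfected stably with human CAR and CYP2B6-2.2kb reporter. Treatment lasts 24 h with 0.75 uM PK11195 final present; ONE-Glo luminescence is the signal.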

Sequence of Nuclear receptor subfamily 1 group I member 3 (Homo sapiens) (Q14994 whole entry, looked up): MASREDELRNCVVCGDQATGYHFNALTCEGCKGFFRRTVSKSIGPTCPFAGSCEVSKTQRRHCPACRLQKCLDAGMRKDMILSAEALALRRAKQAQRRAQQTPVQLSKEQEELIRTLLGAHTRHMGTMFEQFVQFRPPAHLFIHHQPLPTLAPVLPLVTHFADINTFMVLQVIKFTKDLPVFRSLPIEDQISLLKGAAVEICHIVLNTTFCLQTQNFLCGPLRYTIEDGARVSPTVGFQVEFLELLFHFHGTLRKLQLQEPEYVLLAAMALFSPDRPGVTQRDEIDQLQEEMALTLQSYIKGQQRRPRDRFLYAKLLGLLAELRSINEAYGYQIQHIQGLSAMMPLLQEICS

**Q.** Which Potency does the source give for O=c1cc[nH]c(=S)[nH]1 here?
**A.** inactive

**Q.** With CNC[C@H](O)c1cccc(O)c1 as the compound, how does the Potency read?
**A.** inactive

**Q.** With Nc1ccc(O)c(C(=O)O)c1 as the compound, how does the Potency read?
**A.** inactive

**Q.** For O=C(O)c1cccnc1, which Potency is on record?
**A.** inactive

**Q.** With Cn1cc[nH]c1=S as the compound, how does the Potency read?
**A.** inactive

**Q.** For O=S(=O)(O)NC1CCCCC1, which Potency is on record?
**A.** inactive

**Q.** For O=NO, which Potency is on record?
**A.** inactive

tested on: not listed separately; experiment: qHTS assay to identify small molecule antagonists of the estrogen related receptor signaling pathway with the pleiotropic PPARgamma coactivator (PGC) from Tox21 10K library - cell viability counter screen (AID 1224840); conditions: PGC/ERR reporter cells viability, CellTiter-Fluor, 17.5 h; series mostly up to 92.4 µM; also: nearly all actives have a fitted effect of over 40% in size; also: potency is read from the fitted curve at half-maximal effect
In short: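 Fluorescence read-out of CellTiter-Fluor viability reagent, added after cells had been exposed to compound in DMSO for 17.5 h at 37 C; 30 min development at 37 C/5% CO2. Cells: PGC/ERR line, 2,000/well.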

**Q.** Which Potency does the source give for O=C(c1ccccc1)C(O)c1ccccc1 (stereo not drawn) here?
**A.** inactive

**Q.** With O=c1cc[nH]c(=S)[nH]1 as the compound, how does the Potency read?
**A.** inactive

**Q.** For CC(O)CO (stereo not drawn), which Potency is on record?
**A.** inactive

**Q.** With Nc1ccc(S(=O)(=O)c2ccc(N)cc2)cc1 as the compound, how does the Potency read?
**A.** inactive

**Q.** With Cc1cn([C@H]2C[C@H](N=[N+]=[N-])[C@@H](CO)O2)c(=O)[nH]c1=O as the compound, how does the Potency read?
**A.** inactive

**Q.** With Cc1ccc(C)c(OCCCC(C)(C)C(=O)O)c1 as the compound, how does the Potency read?
**A.** inactive

**Q.** For OCCc1ccccc1, which Potency is on record?
**A.** inactive

**Q.** Which Potency does the source give for CCOc1ccc(NC(=O)CC(C)O)cc1 (stereo not drawn) here?
**A.** inactive

**Q.** Which Potency does the source give for CCCNC(=O)NS(=O)(=O)c1ccc(Cl)cc1 here?
**A.** inactive

**Q.** Which Potency does the source give for O=C(O)CS here?
**A.** inactive

**Q.** With Nc1ccn([C@H]2CC[C@@H](CO)O2)c(=O)n1 as the compound, how does the Potency read?
**A.** inactive

**Q.** Which Potency does the source give for N=C(N)c1ccc(OCCCCCOc2ccc(C(=N)N)cc2)cc1 here?
**A.** inactive

**Q.** Which Potency does the source give for OC(Cn1cncn1)(Cn1cncn1)c1ccc(F)cc1F here?
**A.** inactive

**Q.** Which Potency does the source give for CNC[C@H](O)c1cccc(O)c1 here?
**A.** inactive

**Q.** Which Potency does the source give for O=C(c1ccccc1)c1ccccc1 here?
**A.** inactive

**Q.** For O=C(O)CCCCC(=O)O, which Potency is on record?
**A.** inactive

**Q.** With NC(=O)c1ccccc1O as the compound, how does the Potency read?
**A.** inactive

**Q.** With Nc1ccc(O)c(C(=O)O)c1 as the compound, how does the Potency read?
**A.** inactive

**Q.** With O=C(O)c1cccc([N+](=O)[O-])c1 as the compound, how does the Potency read?
**A.** inactive

**Q.** Which Potency does the source give for O=C(O)c1cccnc1 here?
**A.** inactive

**Q.** Which Potency does the source give for O=C(O)c1cc(N=Nc2ccc(S(=O)(=O)Nc3ccccn3)cc2)ccc1O here?
**A.** 30.7 µM (active) and inactive
